Hit rate of the full screen: of about 310,000 compounds, about 14,000 (4.5%) showed an effect of 50% or more. Effects have a minus sign here. This is one part of a sample in which strong results are shown more often than they occur.
Target: human ether-à-go-go-related gene (hERG) potassium channel (human, UniProt Q12809)
Assay: primary screen, population patch clamp on CHO cells stably expressing hERG; higher = less effect of the substance
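Also: peak tail current of the secondary pulse compared with the same well before compound.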

Chain of human ether-à-go-go-related gene (hERG) potassium channel (Q12809 whole entry, looked up): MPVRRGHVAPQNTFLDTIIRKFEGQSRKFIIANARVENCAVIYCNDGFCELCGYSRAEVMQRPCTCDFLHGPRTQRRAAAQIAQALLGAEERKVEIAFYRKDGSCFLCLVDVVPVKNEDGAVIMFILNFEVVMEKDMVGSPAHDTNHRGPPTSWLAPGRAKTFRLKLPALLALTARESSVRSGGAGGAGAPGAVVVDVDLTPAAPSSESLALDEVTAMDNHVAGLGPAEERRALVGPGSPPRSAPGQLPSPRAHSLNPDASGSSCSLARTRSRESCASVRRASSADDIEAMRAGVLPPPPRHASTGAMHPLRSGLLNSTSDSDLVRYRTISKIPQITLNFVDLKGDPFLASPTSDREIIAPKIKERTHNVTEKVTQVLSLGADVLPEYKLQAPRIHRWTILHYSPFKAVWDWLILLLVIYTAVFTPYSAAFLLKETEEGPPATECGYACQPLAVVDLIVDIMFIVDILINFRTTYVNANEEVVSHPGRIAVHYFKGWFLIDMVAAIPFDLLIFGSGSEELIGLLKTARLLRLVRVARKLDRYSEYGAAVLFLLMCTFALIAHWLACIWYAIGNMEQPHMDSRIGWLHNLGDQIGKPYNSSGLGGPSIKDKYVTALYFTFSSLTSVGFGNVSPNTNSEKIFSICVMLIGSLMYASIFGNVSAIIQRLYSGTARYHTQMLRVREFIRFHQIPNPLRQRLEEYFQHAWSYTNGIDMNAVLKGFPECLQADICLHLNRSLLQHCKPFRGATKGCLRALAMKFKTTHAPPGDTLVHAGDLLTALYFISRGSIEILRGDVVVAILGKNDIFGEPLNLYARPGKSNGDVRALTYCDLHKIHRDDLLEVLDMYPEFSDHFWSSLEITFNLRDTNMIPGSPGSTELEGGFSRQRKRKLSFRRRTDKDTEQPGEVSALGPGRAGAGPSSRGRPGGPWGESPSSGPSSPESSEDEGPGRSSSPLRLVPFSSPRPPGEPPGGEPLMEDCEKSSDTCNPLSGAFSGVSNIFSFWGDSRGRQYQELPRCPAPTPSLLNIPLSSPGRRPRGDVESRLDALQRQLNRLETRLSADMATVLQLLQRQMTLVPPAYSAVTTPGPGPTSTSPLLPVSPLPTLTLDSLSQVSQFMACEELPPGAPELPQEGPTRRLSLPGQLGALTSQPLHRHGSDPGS

SMILES	hERG current change (%, negative = inhibition) at 10uM
CCN(Cc1nc(-c2ccc(Cl)cc2)no1)CC1CCCO1 (stereo not drawn)	-62.9%
COc1ccc(CNC(=O)CSc2nnc(C)c(=O)[nH]2)cc1	18.2%
O=C1CCCc2c1cc(C(=O)Nc1ccc(Cl)cn1)c(=O)n2-c1ccccc1	-60.1%
COc1ccc(CN(CC(=O)NCc2ccc3c(c2)OCO3)C(=O)c2csnn2)cc1	-39.8%
CC1CCN(CC(=O)Nc2ccc(S(=O)(=O)N3CCC(C)CC3)cc2)CC1.Cl	-42.8%
Cc1onc(-c2ccccc2)c1C(=O)N/N=C/c1ccc(O)c([N+](=O)[O-])c1	9.34%
CC(c1ccon1)N(C)C(=O)CCc1nnc(Cc2ccc(-c3ccccc3)cc2)o1 (stereo not drawn)	-21.7%
COc1cccc(C2CC(c3cccc(NS(C)(=O)=O)c3)=NN2C(=O)c2ccccc2)c1OC (stereo not drawn)	-40.5%
C=CCn1c(=O)c(C(=O)NC(C)c2ccccc2)c(O)c2ccccc21 (stereo not drawn)	18.3%
CCN1/C(=C/C(C)=O)Sc2ccc(OC)cc21	-12.7%
O=C(NCCCN1CCOCC1)c1c(O)c2cc(Br)cc(Br)c2[nH]c1=O	-64.6%
Cc1oc(-c2ccccc2)nc1CS(=O)CC(=O)N1CCc2ccccc2C1 (stereo not drawn)	-20.5%
NC(=O)C1CCN(CC(=O)Nc2nccs2)CC1	10.9%
COc1ccc(NC(=O)C(=O)NCCN2CCN(C(=O)c3ccc(C)cc3)CC2)cc1	-75.4%
CCc1ccc(C(=O)N/N=C/c2cccc3ccccc23)nc1	1.8%
Cc1ccc(C2=NN(S(=O)(=O)c3ccccc3)C(c3ccco3)C2)cc1 (stereo not drawn)	8.53%
CCCNC(=O)c1ccc(N2CCC3(CC2)CC(c2ccccc2)=NO3)c([N+](=O)[O-])c1	-53%
Cc1cccc(N2CCN(C(=O)c3cc4c(=O)[nH]c5ccccc5c4n3C)CC2)c1C	14.6%

SMILES	hERG current change (%, negative = inhibition) at 10uM
CCCC(c1nnnn1Cc1ccc(F)cc1)N1CCN(CC)CC1 (stereo not drawn)	-53%
Cc1cccc(NC(=O)CSCC(=O)Nc2ccccc2N2CCCCC2)c1	-1.89%
CC(=O)OC1COC(n2c(O)c(N=NC(N)=S)c3ccccc32)C(OC(C)=O)C1OC(C)=O (stereo not drawn)	15.8%
CCN1CCN(C(CNS(=O)(=O)c2ccc(Br)cc2)c2cccnc2)CC1 (stereo not drawn)	-65.8%
COc1cc(/C=C2/SC(=O)NC2=O)ccc1OC(=O)c1ccco1	-0.00422%
Cc1cc(C)cc(NC(=O)CCCN2C(=O)C(c3ccccc3)Oc3cccnc32)c1 (stereo not drawn)	-1.03%
Cn1cnc(S(=O)(=O)N2CCN(C(c3ccc(F)cc3)c3ccc(F)cc3)CC2)c1	-7.05%
CCOC(=O)N1CCN(c2c(-c3ccc(C)cc3)c(=O)c2=O)CC1	-29.7%
COc1cc(C(=S)N2CCCC2)ccc1OCC(N)=O	17.8%
COC(=O)Cc1c[nH]c2cccc(OCC(O)CN(Cc3ccc([N+](=O)[O-])cc3)C(C)(C)C)c12.Cl (stereo not drawn)	-4.66%
Cc1ccccc1-c1nc(SCc2cccnc2)c2c(=O)n(C)c(=O)n(C)c2n1	10.5%
COc1ccc(CN2CCCC(C(=O)N(C)Cc3ccccc3)C2)cc1OC.O=C(O)C(=O)O (stereo not drawn)	-71.1%
Cc1ccn(CCC(=O)NC2CC(C)(C)Cc3c2cnn3-c2ccccc2C)n1 (stereo not drawn)	-25.6%
O=C1c2ccccc2C(=O)N1CCCCSc1nnc2c(Cl)cc(Cl)cn12	-80.2%
CCOc1cccc2cc(C(=O)N3CCOCC3)c(=O)oc12	14.6%
COc1ccccc1N1CCN(C2CCCN(C(=O)c3cc(C)oc3C)C2)CC1 (stereo not drawn)	-3.28%
C=CCNC1=C(Cl)C(=O)c2ccccc2C1=O	4.26%
COCCn1c(SCC(=O)N2CCC(C)CC2)nc2c([nH]c3ccccc32)c1=O	-19.8%

From PMC4336329 (PLoS ONE, 2015)
